These sequences were tested on RXRa DBDmut IVT, anti-RXR (DBD mutation: RXRa K156A/R161A, NR concentration 90 nM) (assay: PBM binding z-score (relative to random genomic background probes); higher = stronger binding; sequences stand for … in GC…GCGATTGACAGCGTAGAATGAAGG).
Summary of the method: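 The probes on custom Agilent 4×180K protein-binding microarrays were double-stranded, with 34-nt variable regions bearing direct-repeat seeds, single-nucleotide variants, half-site ablations and random human genomic background sequences. Incubation lasted 1 h with ligand-free nuclear receptor dimers in PBS pH 7.4, 2% milk, 0.02% Triton X-100, 1 mM DTT, 0.2 mg/mL BSA and 0.4 mg/ml salmon testes DNA. Antibodies against each partner (one per run) detected bound dimers, and fluorescence scans were regression-normalized. Binding z-scores take the random background probes as reference.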

Sequence	PBM binding z-score
AGAATTAGGTTATTAAGATCAGGGAATTGCGGTC	0.599
AGAACGAGGGCAAAGAGTTGATAGCACGGGTGGC	2.57
TTACGAAGGTGAAGGTCGTTGATCCCTCTGTAGA	0.133
CAGCCTAGGTCACGGCCAGTATAGGAGGAACGTT	1.1
AGTCTAAGTTCATCTAGGTAACGTAAGATATGCT	4.94
GCTGCTAGGTCAAATGATGGTCAGCTAAAGCTCG	1.89
CAAACTAGGTCTAGAGGTCAAAGTCCGCTTCCCG	1.89
CCGACTGGGGCATAAGGTTAACATAAGCCAGCCC	-0.0628
AGAACGTGGGCACGCTGAGTTGATAGCAGAGTAG	-0.279
CAAACTAGGTCACGAAAGGTCAAACTCGAATGAC	2.91
GCGACTGGGGCATCCGCAGGTTACCATAACTTAA	0.00577
ATCTCTATGTAAAGTTCAGTGAAAGATCGATAGA	1.3
TGAATGAGGTTATAAGATTAGGGAACGTTGCAAA	0.551
GCGACTGGGGCATCAGCAGGTTACCACAACTTAA	-0.0403
GCTATTAGTTGAAAGGGCAACTGAATGATTCTCG	0.912
ATCTCTAGGTAAAGATAGTTCAGTGATTGCAAAT	0.503
GGAAGGAGGGCATTCGAGTTGATAGCATGGCGAT	1.47
CCTATCAGGCCAATCTGGGTCACTCAAGGCTTGA	0.421
ACTAGCAGGCCAAGGGTCATTCAAGATTAGTCCG	0.96
CCGAGTAGGTTATGGGGCATTCAAGCAACGGTGA	0.355

Sequence	PBM binding z-score
TTTCAAAGTTCAAAGGTAACGTAAGTATCCACAC	4.68
TCTAGCAGGCCAGAGGGTCGCTCAAGAGGTACGG	-0.342
TATACAGGGTCAAAAGCCAGAGTACGAATGTCGA	2.54
CCTCGGAGGACAACAGGAGGTCAGAGCCGCCAGA	0.0894
CCGACTGGGGCAAAGGTTACCTTACTCAGTACGA	0.0718
CGAACGAGAGCATGAGTTGATAGCAAATGCCGAT	0.193
CCAGACAGGTGAAAGATAACTCAGTCTGGTACGC	0.193
CCTATTAGTTGACCATAAGGGCAATCGAAGCTCG	0.557
CCTTACGGATCAAGGTTATAGCACGGGTGGTACG	-0.178
TAGCCTAGGTCATCGGCCAGTATACCACGCGAAC	1.02
CAAACTTGGTCAAGAGGTCAAAGTCCGCTTCCCG	2.03
CGTCAATGTTCAAGGTAACGTAACAGAAAGCAGC	0.148
GCTAGCAGGCCATTTGGGTCAATCAATGACGGGC	0.0646
CAAACTAGGTCAAGAGGTCATAGTCCGCTTCCCG	2.78
GGAACGAGGGCAAGGTGATAGCAGAGTTTGATGG	1.62
CCTCGGAGTACAACAGGAGGTCAGAGCTGCCAGA	1.27
TAGCCTAGGTCATGCGGGCCAGTAGAGTGTCGGC	0.541
TCATATAGGTAAATGCTAGATGAAAGTCCGATCT	1.15
TCTTGTAGATCAATAGAGGTTAAGAACGTGCGCT	0.923
TAGCCTAGGTCATGGGCCAGTCTACCACGCGAAC	-0.0274

From the supplement of paper PMC6555819
